Measured values taken from PubChem BioAssay.
Calls of active or inactive are those of the source.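 Rule for the calls, unless noted: active = NADPH fluorescence slope more negative than the mean of all samples by about 3 SD, 99.7% confidence; inactive = the rest.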

Key:
[1] = inhibitors of TNFa-induced NFkB p65 translocation, primary screen, imaging, HUVEC, MLSMR starter and 10KST1 sets (AID 438;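 active = inhibition above 20% together with a positive visual image hit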;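 note: compound added about 3h40 before a 20 min TNFalpha stimulation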;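 for inhibition: signal is the nuclear over cytoplasmic p65 intensity ratio per well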); conditions: HUVEC TNFa-induced p65 nuclear translocation; cell count: measured here: nuclei count (cytotoxicity indicator), at 2.08 µM; inhibition: at 2 µM, stronger effect = higher value, 0% TNFa-plus-vehicle, 100% no-TNFa wells
[2] = endothelial E-selectin expression blockers – imaging, HUVEC, immunofluorescence, MLSMR starter and 10KST1 sets, primary screen (AID 487;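 active = visually confirmed hit in the image check and inhibition above 20%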;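 for inhibition: signal is fraction of cell area covered by stained E-selectin grains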;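 for nuclei count: 100% = median nuclei count of all wells on the same plate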); conditions: HUVEC TNFalpha-induced E-selectin immunofluorescence imaging, at 2 µM; inhibition: stronger effect = higher value; nuclei count: measured here: cell number, toxicity
[3] = Primary imaging screen for DUSP6 inhibitors that restore phospho-Erk in transfected HeLa cells, chemical complementation (AID 609;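 active = compounds giving at least 50% inhibition in the cell-based MKP-3 phosphatase rescue imaging test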;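 for inhibition: phospho-Erk level distribution per well compared with pooled transfected vehicle control wells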); conditions: HeLa MKP-3 transfected, phospho-Erk imaging KS statistic, at 10 µM, cells stimulated with TPA for 15 min
[4] = biological target: Dual specificity protein phosphatase 6 (Homo sapiens) (UniProt Q16828); experiment: as above; conditions: HeLa MKP-3 transfected, phospho-Erk imaging KS statistic; at 10 µM; stronger effect = higher value; cells stimulated with TPA for 15 min
[5] = biological target: Voltage-gated potassium channel subunit beta-2 (Rattus norvegicus) (UniProt P62483); experiment: inhibitors of rat Kvbeta2 reductase activity – biochemical, NADPH fluorescence, primary screen (AID 622;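 active = fluorescence slope higher than the sample average by over 3 SD, cut at about -0.22 in these data, passing the limit was not always enough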;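 note: slope of raw intensity against log time taken from 70 to 1610 s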); conditions: recombinant KvBeta, 4-cyanobenzaldehyde reduction, at 10 µM, stronger effect = higher value
[6] = biological target: Voltage-gated potassium channel subunit beta-2 (Rattus norvegicus) (UniProt P62483); experiment: enhancers of rat Kvbeta2 NADPH turnover – biochemical, NADPH fluorescence, primary screen (AID 623); conditions: Recombinant KvBeta, NADPH fluorescence decrease slope, 10 min; at 10 µM; stronger effect = lower value;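 note: fluorescence intensity change per second fitted from 20 to 320 s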
[7] = biological target: Muscarinic acetylcholine receptor M4 (Homo sapiens) (UniProt P08173); experiment: M4-linked GIRK flux change, two-sided – cell-based, HEK293 M4/GIRK, thallium flux, BTC-AM, M4 allosteric agonist project, primary screen (AID 625;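 active = fluorescence slope after compound addition differing from the mean of all tested samples at 99.7% confidence, mostly higher but some lower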;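 note: thallium influx through GIRK channels coupled to M4 in HEK293 cells with BTC-AM dye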); conditions: at 10 µM, actives lie on both sides
[8] = inhibitors of larval lipid processing in zebrafish, primary screen, whole organism, PED6 fluorescence, gall bladder and intestine (AID 686;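 active = a full or partial loss of lipid-probe fluorescence in the fish gall bladder, intestine or both, judged by eye; inactive = no fluorescence loss, or compound toxic to the fish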;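 note: larvae 5 to 7 days old with five fish per well; signal comes from phospholipase A2 cleavage of quenched PED6 carried via bile; overnight exposure to compound and PED6 before scoring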); conditions: Zebrafish larvae PED6 lipid processing, fluorescence scoring; screened at 20 µM (by protocol)
[9] = loss of swimming-algae plug formation – whole organism, Chlamydomonas reinhardtii, WT vs cilia-less mutant, absorbance, 96-well, primary screen (AID 463189;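 active = inhibition at or above 50% relative to wild type and mutant plate controls; inactive = inhibition below 50%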;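 note: 0% = wild type cc124 cells in DMSO and 100% = ciliumless bld1 mutant cells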); conditions: Chlamydomonas reinhardtii gravitaxis, OD600 absorbance, 2 days; at 10 µM; stronger effect = higher value
[10] = reduction of polyQ htt aggregates in cells – imaging, exon1htt(103Q)mCFP cells, high-content imaging, primary screen (AID 483;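 active = visual image review flags a hit and inhibition of aggregation exceeds 20%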;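 note: compound exposure lasted 3 days before fixation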;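 for nuclei count: percent of the per-plate median nuclei count of sample wells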); conditions: exon1htt(103Q)mCFP cell line, aggregate imaging, at 2 µM; inhibition of aggregation: stronger effect = higher value; nuclei count: measured here: cell count, toxicity
[11] = biological target: Alpha-2C adrenergic receptor (Homo sapiens) (UniProt P18825); experiment: compounds altering alpha2C-coupled GIRK flux – cell-based, HEK293 alpha2C/GIRK1/2, thallium flux, primary screen (AID 624;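 active = fluorescence slope after compound addition differing from the mean of all screened samples at 99.7% confidence, in either direction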;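 note: slope of fluorescence ratio to pre-addition baseline per second over 15 to 24 s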); conditions: thallium flux BTC fluorescence, at 10 µM, actives lie on both sides
[12] = blockers of RIG-like receptor reporter activation – cell-based, Sendai virus stimulus, luciferase, 10K MLSCN set, TLR/RLR signaling modifier project, primary screen (AID 602276;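 active = inhibition at or above 50% at 10 µM; inactive = inhibition below 50%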;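 note: firefly luciferase from ISG56 promoter only with Renilla not read in this screen; 0% = Sendai virus plus DMSO and 100% = medium plus DMSO without virus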); conditions: HEK293 RL24 IRF3 luciferase reporter, at 10 µM, stronger effect = higher value
[13] = TLR3 IRF3 reporter activation blockers – cell-based, poly I:C stimulus, luciferase, 10K MLSCN set, primary screen (AID 602277;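 active = inhibition of the reporter signal at or above 50%; inactive = inhibition below 50%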); conditions: HEK293-TLR3 RL24 IRF3 luciferase reporter, at 10 µM, stronger effect = higher value
[14] = measured here: cell density z-score
[15] = measured here: nuclear c-Myc green intensity z-score
[16] = measured here: nuclear pErk red intensity z-score, stronger effect = higher value

Chain of Muscarinic acetylcholine receptor M4 (Homo sapiens) (P08173 whole entry, looked up): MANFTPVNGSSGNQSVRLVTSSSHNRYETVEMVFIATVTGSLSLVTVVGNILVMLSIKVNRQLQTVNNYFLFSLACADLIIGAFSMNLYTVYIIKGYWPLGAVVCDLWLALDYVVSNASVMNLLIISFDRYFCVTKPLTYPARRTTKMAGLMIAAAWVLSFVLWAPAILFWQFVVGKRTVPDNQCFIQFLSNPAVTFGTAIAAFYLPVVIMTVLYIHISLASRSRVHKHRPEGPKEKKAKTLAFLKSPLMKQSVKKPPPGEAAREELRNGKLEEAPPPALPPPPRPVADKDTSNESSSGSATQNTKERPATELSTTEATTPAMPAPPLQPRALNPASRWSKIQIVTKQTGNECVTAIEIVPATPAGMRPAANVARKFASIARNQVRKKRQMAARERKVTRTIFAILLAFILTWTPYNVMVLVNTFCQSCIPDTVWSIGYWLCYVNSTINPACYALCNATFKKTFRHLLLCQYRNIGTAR
Chain of Voltage-gated potassium channel subunit beta-2 (Rattus norvegicus) (P62483 whole entry, looked up): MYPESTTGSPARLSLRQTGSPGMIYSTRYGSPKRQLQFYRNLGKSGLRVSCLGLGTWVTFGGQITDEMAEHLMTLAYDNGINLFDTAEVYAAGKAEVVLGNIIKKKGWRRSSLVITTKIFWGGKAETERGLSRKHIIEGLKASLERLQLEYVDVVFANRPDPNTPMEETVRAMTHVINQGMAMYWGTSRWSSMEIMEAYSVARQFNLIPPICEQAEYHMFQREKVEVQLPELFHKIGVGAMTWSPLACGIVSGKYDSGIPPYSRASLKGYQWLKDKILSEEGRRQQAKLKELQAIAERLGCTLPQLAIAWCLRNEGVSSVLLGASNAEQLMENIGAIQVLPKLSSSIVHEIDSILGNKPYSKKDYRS
Chain of Dual specificity protein phosphatase 6 (Homo sapiens) (Q16828 whole entry, looked up): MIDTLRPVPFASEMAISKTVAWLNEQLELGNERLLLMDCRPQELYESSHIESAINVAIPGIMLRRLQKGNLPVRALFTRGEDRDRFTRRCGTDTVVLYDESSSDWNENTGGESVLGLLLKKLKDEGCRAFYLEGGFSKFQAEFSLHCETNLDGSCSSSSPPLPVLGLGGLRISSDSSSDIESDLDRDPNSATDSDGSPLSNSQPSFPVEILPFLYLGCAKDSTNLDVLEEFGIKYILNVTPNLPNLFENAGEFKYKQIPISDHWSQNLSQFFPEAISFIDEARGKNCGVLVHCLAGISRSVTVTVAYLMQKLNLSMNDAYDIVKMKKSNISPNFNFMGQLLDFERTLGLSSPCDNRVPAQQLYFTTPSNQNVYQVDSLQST
Chain of Alpha-2C adrenergic receptor (Homo sapiens) (P18825 whole entry, looked up): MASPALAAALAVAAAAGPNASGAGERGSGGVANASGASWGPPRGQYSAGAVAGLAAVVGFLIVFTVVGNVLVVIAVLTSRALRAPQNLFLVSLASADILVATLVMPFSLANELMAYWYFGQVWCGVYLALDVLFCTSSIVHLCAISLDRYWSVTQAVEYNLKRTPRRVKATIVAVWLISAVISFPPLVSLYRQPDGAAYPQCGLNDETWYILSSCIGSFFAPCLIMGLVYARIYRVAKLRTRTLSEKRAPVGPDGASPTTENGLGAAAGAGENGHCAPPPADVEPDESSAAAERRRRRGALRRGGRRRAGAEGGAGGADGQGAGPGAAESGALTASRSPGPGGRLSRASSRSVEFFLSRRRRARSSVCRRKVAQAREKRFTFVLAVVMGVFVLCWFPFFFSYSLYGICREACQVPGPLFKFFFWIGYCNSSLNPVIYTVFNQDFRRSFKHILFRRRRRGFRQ

| SMILES | cell count [1] | inhibition [1] | inhibition [2] | nuclei count [2] | z-score [3, 14] | z-score [3, 15] | z-score [3, 16] | inhibition [4] | fluorescence slope [5] | NADPH fluorescence slope [6] | fluorescence slope [7] | outcome [8] | inhibition [9] | inhibition of aggregation [10] | nuclei count [10] | slope [11] | inhibition [12] | inhibition [13] |
| --- | --- | --- | --- | --- | --- | --- | --- | --- | --- | --- | --- | --- | --- | --- | --- | --- | --- | --- |
| COc1ccc(N2CCN(c3oc(COc4ccc(Cl)cc4)nc3C#N)CC2)cc1 | 374 | -3.3% (inactive) | -61.3% (inactive) | 106% | 1.12 | 0.417 | 0.177 | 2.71% (inactive) | -0.46 (inactive) | -7e-05 (inactive) | 0.00414 (inactive) | inactive | -10.3% (inactive) | – | – | – | – | – |
| CCSc1nc2sc3c(c2c(=O)n1C1CCCCC1)CCN(C)C3 | 364 | -10% (inactive) | -37.3% (inactive) | 101% | -0.995 | 0.578 | 0.504 | -8.59% (inactive) | -0.419 (inactive) | -6.1e-05 (inactive) | 0.00313 (inactive) | inactive | -2.62% (inactive) | – | – | – | – | – |
| CCOC(=O)c1c(C)n(C)c2ccc(OC)c(NC(=O)CN3CCC4(CC3)OCCO4)c12 | 690 | -4.9% (inactive) | -157% (inactive) | 178% | 0.288 | 0.471 | 0.00411 | -10.1% (inactive) | -0.44 (inactive) | -4.5e-05 (inactive) | 0.00438 (inactive) | inactive | -0.554% (inactive) | – | – | – | – | – |
| CCC(=NC(CC)CO)C1=C(O)CC(C)(C)CC1=O (configuration not stated) | 686 | -11.6% (inactive) | -103% (inactive) | 171% | 0.537 | -0.145 | 1.26 | -13.3% (inactive) | -0.519 (inactive) | -8.5e-05 (inactive) | 0.00583 (inactive) | inactive | -0.04% (inactive) | – | – | – | – | – |
| O=C(NCc1cccnc1)NC(C(F)(F)F)C(F)(F)F | 671 | -1.2% (inactive) | -24.5% (inactive) | 148% | 0.957 | -0.408 | -4.89 | 1.63% (inactive) | -0.454 (inactive) | -5.1e-05 (inactive) | 0.00444 (inactive) | inactive | -3.5% (inactive) | – | – | – | – | – |
| COc1cc(S(=O)(=O)N2CCN(C)CC2)c(OC)cc1Br | 616 | 13.9% (inactive) | -43.1% (inactive) | 114% | 0.0206 | -1.18 | -0.865 | 1.63% (inactive) | -0.424 (inactive) | -3.6e-05 (inactive) | 0.00502 (inactive) | inactive | 21% (inactive) | – | – | – | – | – |
| Cc1cc(=O)oc(C)c1C(=O)NC12CC3CC(CC(C3)C1)C2 | 739 | -12.2% (inactive) | -66.8% (inactive) | 166% | -0.0351 | 0.102 | 0.73 | -6.48% (inactive) | -0.455 (inactive) | -5.7e-05 (inactive) | 0.00545 (inactive) | inactive | 6.04% (inactive) | – | – | – | – | – |
| COC(=O)CSc1nc(C)c(Oc2ccccc2)c(=O)[nH]1 | 726 | 7.2% (inactive) | -102% (inactive) | 162% | -1.93 | 2.21 | -0.257 | -2.09% (inactive) | -0.424 (inactive) | -5.8e-05 (inactive) | 0.00506 (inactive) | inactive | -8.15% (inactive) | – | – | – | – | – |
| Cc1cc(C)nc(N(C#N)CN2C(=O)c3ccccc3C2=O)n1 | 629 | 6.2% (inactive) | 26.6% (inactive) | 107% | -0.879 | 0.404 | -0.916 | -9.53% (inactive) | -0.523 (inactive) | -3.9e-05 (inactive) | 0.00446 (inactive) | inactive | 30.7% (inactive) | – | – | – | – | – |
| CCOc1ccc(NC(=O)c2nn(C)cc2Br)cc1 | 647 | 2.4% (inactive) | -41% (inactive) | 157% | 0.327 | 0.393 | -0.814 | -4.27% (inactive) | -0.489 (inactive) | -6.1e-05 (inactive) | 0.00579 (inactive) | inactive | 4.55% (inactive) | – | – | – | – | – |
| COc1cc(C)nc(Nc2nc(C)c(C(C)=O)s2)n1 | 393 | 0% (inactive) | -89% (inactive) | 125% | 1.97 | -1.71 | -0.786 | 43.2% (inactive) | -0.456 (inactive) | -8.3e-05 (inactive) | 0.00495 (inactive) | inactive | 46.4% (inactive) | – | – | – | – | – |
| Cc1ccc(OCC(=O)N(C)CCc2ccccn2)cc1 | 475 | -5.5% (inactive) | -175% (inactive) | 159% | -0.678 | -1.49 | 1.57 | -2.29% (inactive) | -0.433 (inactive) | -5.2e-05 (inactive) | 0.00557 (inactive) | inactive | 7.87% (inactive) | – | – | – | – | – |
| CCOC(=O)C1(c2ccccc2)NC(c2ccc(N(C)C)cc2)C2C(=O)N(C)C(=O)C21 (configuration not stated) | 450 | -4% (inactive) | -87.1% (inactive) | 93.2% | – | – | – | – | -0.31 (inactive) | -6.3e-05 (inactive) | – | – | – | 3.8% (inactive) | 116% | 0.00476 (inactive) | 14.4% (inactive) | 22.7% (inactive) |
